From PubChem BioAssay (NCATS)
Inconclusive results are not listed. Where a call stands in place of a potency, no number is given. A number with no mark means an inactive call. Activity calls are given as the source filed them. Calls come from the whole dose curve; as a rule, active = well fitted cell-killing curve with a large enough effect; inconclusive = small, poorly fitted or top-dose-only effect, or effect the other way; inactive = flat fitted curve, though single readings scatter. Where a SMILES comes first, the peptide text is derived from it. Bridges are numbered along the chain shown (N, C = ends). [ ]: non-standard residue; d: D form. The star is where a group is joined. X1 = CCC(C)C(N)C1=NC(C(=O)*)CS1; dOrn = NCCC[C@@H](N)C(=O)O

Tested on: CAOV3
Assay: Primary qHTS to identify gynecologic anti-cancer compounds using libraries of approved drugs and bioactive compounds (AID 1345084); note: nearly all actives have a fitted effect of over 55% in size
Conditions: Gynecologic cancer cell panel viability, ATPlite luminescence, 48 h; series mostly up to 57.5 µM
Text: National Center for Advancing Translational Sciences [NCATS] Assay Overview: Chemotherapeutic drug responses vary from cancer to cancer and from patient to patient. These variations could be caused by a number of factors including patient genomic background, tumor mutations, tumor heterogeneity, and aspects of drug treatment. Chemotherapeutic drug resistance is also a common issue and can lead to ineffective treatment and patient death. Here we have profiled the cell killing effects of thousands of compounds to characterize the responses in three gynecological cancers, identify cancer-selective compounds, and understand the diversity of responses to these compounds from pan-cancer suppressors to single cell line selective compounds. In this assay, we screened a 7,914 compound drug library that included approved drug and bioactive compounds in six ovarian, three cervical, and […] placental cancer cell lines using the ATPlite assay for cell viability. […] The cervical cancer cell lines included HeLa, Ca Ski, and C-33 A. The placental cancer cell lines included JEG-3. HEK 293T cells were used as the control cell line to determine the selectivity index. ATPlite is a luminescence based assay reliant on the conversion of a luciferase substrate to light in the presence of ATP. As a cytotoxic compound will suppress growth and decrease the number of cells, the concentration of ATP will decrease, and less light signal will be detected in the well.
Assay Protocol Summary: 1,000 cells in 4 uL of media were dispensed into white, solid bottom 1536-well plates using a Multidrop Combi (Thermo Scientific). The Assay plates were incubated for 16 hours at 37 C with 5% CO2 in assay plates, followed by the addition of 23 nL of DMSO or drug dissolved in DMSO. Each compound was assayed in five concentrations (0.092, 0.46, 2.3, 11.5, and 57.5 uM), using the automated Wako 1536 Pin Tool workstation and incubated at 37 C with 5% CO2 48 hours. 4 uL of ATPlite, the ATP monitoring reagent, was then added to the each well of the assay plates using the Multidrop Combi reagent dispenser followed by incubation for 15 minutes at room temperature. The resulting luminescence was measured using the ViewLux plate reader.
Potency is the fitted concentration of half-maximal effect.

| SMILES | Potency | activity change, negative = cytotoxicity |
| --- | --- | --- |
| CC1(C)CC2C(O)C3=C(CC(C)(O)C2C1)C(=O)OC3O (stereo not given) | inactive |  |
| CCC(C)C(N)C1=NC(C(=O)N[C@@H](CC(C)C)C(=O)N[C@H](CCC(=O)O)C(=O)N[C@H](C(=O)N[C@H]2CCCCNC(=O)[C@H](CC(N)=O)NC(=O)[C@@H](CC(=O)O)NC(=O)[C@H](Cc3cnc[nH]3)NC(=O)[C@@H](Cc3ccccc3)NC(=O)[C@H]([C@@H](C)CC)NC(=O)[C@@H](CCCN)NC2=O)[C@@H](C)CC)CS1 (stereo not given in full) (X1-L[dE]IK[dOrn]I[dF]H[dD]N; lactam 4-C) | inactive |  |
| CC1=CCC2C(C)(CO)CCCC2(C)C1CC12OC1C(O)C(CO)=CC2O (stereo not given) | inactive |  |
| O=C(NC[C@H](O)CN1CCc2ccccc2C1)c1cc(NC2COC2)ncn1 | inactive |  |
| CC1CCC2(C)C(CC(O)C(O)C23CO3)C1(C)CCC1=CC(O)OC1=O (stereo not given) | inactive |  |
| Cc1c(-c2ccnn2C)cc(C(=O)NCc2ccc(S(C)(=O)=O)cn2)c(=O)n1-c1cccc(C(F)(F)F)c1 | inactive |  |
| CC(=O)c1c(C)cc(O[C@@H]2O[C@H](CO)[C@@H](O)[C@H](O)[C@H]2O)cc1O | inactive |  |
| CC1CCC2C(C)(C)CC(C)(CO)C2(O)C1C(=O)O (stereo not given) | inactive |  |
| NS(=O)(=O)OC[C@@H]1C[C@@H](n2ccc3c(N[C@H]4CCc5ccccc54)ncnc32)C[C@@H]1O | 0.631 µM (active) |  |
| C[C@@H]1O[C@@H](O[C@H]2[C@H](O[C@H]3[C@H](O[C@H]4CC[C@@]5(C)C(CC[C@]6(C)C5CC=C5[C@@H]7CC(C)(C(=O)O)C[C@@H](O)[C@]7(C)CC[C@]56C)[C@@]4(C)CO)O[C@H](C(=O)O)[C@@H](O)[C@@H]3O)O[C@H](CO)[C@H](O)[C@@H]2O)[C@H](O)[C@H](O)[C@H]1O (stereo not given in full) |  | 15.7% [at 11.6 µM] |
| C[C@@H]1CCC2C(C)(C)[C@H](O)CC[C@]2(C)[C@@]12Cc1c(O)cc3c(c1O2)CN(CCO)C3=O (stereo not given in full) | inactive |  |
| COc1cc(/C=C/C(=O)O[C@H]2[C@H](O)[C@@H](CO)O[C@@]2(CO)O[C@H]2O[C@H](COC(=O)c3ccc(O)cc3)[C@@H](O)[C@H](O)[C@H]2O)cc(OC)c1OC | inactive |  |
| CCOC(=O)[C@H](CCc1ccccc1)N[C@@H](C)C(=O)N1C2CCCCC2C[C@H]1C(=O)O (stereo not given in full) | inactive |  |
| CC1CC(O)CC(C)(C)C1(O)CCO (stereo not given) | inactive |  |
| COc1c(C)c(OCC=C(C)C)cc2c1C(=O)NC2=O | inactive |  |
| CCC(=O)O[C@]1(C(=O)CCl)[C@@H](C)C[C@H]2[C@@H]3C[C@H](F)C4=CC(=O)C=C[C@]4(C)[C@@]3(F)[C@@H](O)C[C@@]21C | inactive |  |
| CC(CCC1C(C(=O)O)=CC(=O)CC1(C)C)O[C@@H]1O[C@H](CO)[C@@H](O)[C@H](O)[C@H]1O (stereo not given in full) | inactive |  |
| CC1(C)CC2C3=CCC4C5(C)CCC(OC6OC(C(=O)O)C(O)C(O)C6OC6OC(CO)C(O)C(O)C6OC6OC(CO)C(O)C(O)C6O)C(C)(CO)C5CCC4(C)C3(C)CCC2(C)C(OC2OCC(O)C(OC3OC(CO)C(O)C(O)C3O)C2O)C1O (stereo not given) |  | 13.1% [at 6.55 µM] |
| CC(=O)OC1C=C(C(=O)O)C2(CO)CCC(C)C(C)(CCc3ccoc3)C2C1 (stereo not given) | inactive |  |
| NC(=O)c1ccc(OCC2NC(=O)C3CCCN3C2=O)cc1 (stereo not given) | inactive |  |

| SMILES | Potency | activity change, negative = cytotoxicity |
| --- | --- | --- |
| CC(=O)O[C@H]1[C@H](C)[C@@H](O)[C@H]2[C@@H]1C=C(C(=O)O)[C@H]1C[C@@H]3[C@H]([C@H]21)[C@H]1C(=O)O[C@@H]2CC[C@@]3(C)O[C@]1(O)[C@@H]2C | inactive |  |
| Nc1nonc1C(=Nc1ccc(F)c(Cl)c1)NO | inactive |  |
| CC1=C(C)C(=O)OC(C(C)(O)C2CCC3C4CC=C5CC(OC6OC(COC7OC(CO)C(O)C(O)C7O)C(O)C(O)C6O)CC(O)C5(C)C4CCC32C)C1 (stereo not given) | inactive |  |
| CCn1cc(C2=NOC(C(=O)Nc3c(C)n(C)n(-c4ccccc4)c3=O)C2)c(C)n1 (stereo not given) | inactive |  |
| C=C[C@@]1(C)CC(=O)C2[C@](C)(O1)[C@@H](OC(C)=O)[C@@H](O)[C@H]1C(C)(C)CCC[C@]21C (stereo not given in full) |  | 10.9% [at 11.6 µM] |
| CC(C)(C)NCc1cc(Nc2ccnc3cc(Cl)ccc23)c2c(c1O)CCCC2 |  | -2.51% [at 0.462 µM] |
| COC1=CC(=O)O[C@@H](/C=C/c2ccccc2)[C@@H]1O | inactive |  |
| C[C@@H]1O[C@@H](O[C@@H]2[C@@H](O)[C@H](O[C@@H]3[C@@H](O)[C@@H](O)[C@H](O[C@H]4[C@H](OC(=O)[C@]56CCC(C)(C)C[C@H]5C5=CCC7[C@@]8(C)C[C@H](O)[C@H](O[C@@H]9O[C@@H](C)[C@H](O)[C@@H](O)[C@H]9O)[C@@](C)(CO)C8CC[C@@]7(C)[C@]5(C)C[C@H]6O)O[C@H](C)[C@H](O)[C@@H]4O)O[C@H]3C)OC[C@H]2O)[C@H](O)[C@H](O)[C@H]1O (stereo not given in full) |  | 7.84% [at 6.55 µM] |
| O=C(/C=C/c1c(C(=O)O)[nH]c2cc(Cl)cc(Cl)c12)Nc1ccccc1 | inactive |  |
| NC(=O)c1cccc(-c2cc(O)cc(OC(=O)NC3CCCCC3)c2)c1 | inactive |  |
| COC1C2=C(COC2=O)C2(C)CCCC(C)(CO)C2C1OC(=O)c1ccccc1 (stereo not given) | inactive |  |
| c1nc(NC2CCCCCC2)c2cc(CNC[C@H]3CCCO3)sc2n1 | inactive |  |
| CC(C)CC(=O)OC[C@H]1O[C@@](COC(=O)CC(C)C)(O[C@H]2O[C@H](CO)[C@@H](O)[C@H](O)[C@H]2O)[C@@H](OC(=O)CC(C)C)[C@@H]1OC(=O)CC(C)C | inactive |  |
| C=CC(C)(C)O[C@@H]1O[C@H](CO[C@@H]2OC[C@](O)(CO)[C@H]2O)[C@@H](O)[C@H](O)[C@H]1O | inactive |  |
| c1ccc(Cc2ncc3c(n2)CCNCC3)cc1 | inactive |  |
| Cc1cc(O)cc(Oc2cc(C)c(C(=O)O)c(O)c2)c1 | inactive |  |
| C/C(=C\CO)CC/C=C(\C)C(=O)O[C@H]1[C@H](OC2OC=C(C(=O)O)C3CCC(C)(O)C23)O[C@H](CO)[C@@H](O)[C@@H]1O (stereo not given in full) | inactive |  |
| CC1(C)CC[C@]2(C(=O)O[C@@H]3O[C@H](CO)[C@@H](O)[C@H](O)[C@H]3O)CC[C@]3(C)C(=CCC4[C@@]5(C)C[C@@H](O)[C@H](O)[C@@](C)(CO)C5CC[C@]43C)C2C1 (stereo not given in full) | inactive |  |
| CC(=O)N1c2ccccc2C2(O)CC3C(=O)NC(CC(C)C)C(=O)N3C12 (stereo not given) | inactive |  |
| CC1(C)C(=O)C(C)(C)c2cc(C(=O)Nc3ccc(C(=O)O)cc3)ccc21 | inactive |  |
